Here are results for 99 compounds from PubChem BioAssay AID2732 (Emory University Molecular Libraries Screening Center, 2010).

Values joined by “and” are separate entries in the source; they are usually repeats but may differ in a detail not shown here. Identical values can stand only once. Out of some 220,000 compounds screened, about 8,200 (3.7%) were called active.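 How the source made its calls: active means compounds that reduced the stress-induced luciferase reporter signal by more than about 70% of percent inhibition (limit read from the data); inactive means the rest.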 For the sample, actives were picked, then their nearest neighbours and some compounds at random. More than one record can exist for a structure, and the calls need not agree.

This assay is described as follows: blockers of ER-stress CHOP reporter expression – cell-based, unfolded protein response, luciferase reporter, primary screen (AID 2732).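 Further: 0% = tunicamycin plus vehicle and 100% = wells without tunicamycin.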 To be noted: CHO-K1 CHOP-promoter luciferase, tunicamycin-induced, 15-18 h; at 10 µM; stronger effect = higher value. On the technique in general: A reporter such as luciferase makes a cellular process visible.
Turning to `Cc1ccc(S(=O)(=O)/N=C(/NC(=S)Nc2c(C)n(C)n(-c3ccccc3)c2=O)c2ccccc2)cc1`, the inhibition was 5.21% (inactive). As to `CCc1ccc(NC(=O)Cn2nc(C)c([N+](=O)[O-])c2C)cc1`, the inhibition was 14.9% (inactive).

`Cc1[nH]n(-c2ccccc2)c(=O)c1/C=N/NC(=O)c1ccoc1C`: the inhibition was 51.5% (inactive). The figure for `Cc1ccc(NC(=O)Nc2ccc3oc(C)nc3c2)cc1` is -9.69% (inactive); for `CN(CC(=O)Nc1ccc(F)cc1)CC(=O)Nc1ccc(Cl)c(S(=O)(=O)N2CCOCC2)c1` it is -2.81% (inactive); for `O=C(CC(c1ccccc1)c1cc(Cl)ccc1O)NCCN1CCOCC1` (centres undefined) it is -2.25% (inactive). As for `COc1ccc(-c2nn(-c3ccccc3)cc2/C=C\C(=O)Nc2ccc(C(=O)O)cc2)cc1`, the inhibition was 40.4% (inactive). On to `O=C(COc1ccc(/C=N/NC(=O)c2ccc(O)cc2)cc1)Nc1ccc([N+](=O)[O-])cc1`, for which the inhibition was 0.44% (inactive). Take `Cc1ccc(-c2cc(C(=O)NN)n[nH]2)o1`: the inhibition is 2.15% (inactive). Turning to `CCn1nc(C)c(/C=N/NC(=O)Cc2ccc(Cl)cc2)c1C`, the inhibition is 14.1% (inactive). With `CC(=O)c1c(C)[nH]c(C(=O)COC(=O)c2cccc(S(=O)(=O)N(C)c3ccccc3)c2)c1C`, the inhibition was 86.8% (active). Turning to `CCC(=O)/C(=C(/O)c1ccccc1)c1nc2ccccc2[nH]1`, the inhibition was -37.6% (inactive). With `CC(=O)c1nnn(-c2ccc(Cl)cc2C#N)c1C`, the inhibition was 13.8% (inactive). Turning to `Cc1cccc(N2CCN(Cc3nc(C4CC4)no3)CC2)n1`, the inhibition is -7.46% (inactive).

As for `CN(C)C(=O)c1coc2nc3ccccc3nc12`, the inhibition is 20.5% (inactive).

Turning to `CCOC(=O)/C(C#N)=C/c1ccc(N2CCN(Cc3ccccc3)CC2)cc1`, the inhibition was 5.69% (inactive).

On to `Cc1cc(C)c(C)c(S(=O)(=O)N[C@@H](C)C(=O)OC(C)C(=O)NC(N)=O)c1C` (some centres undefined), for which the inhibition is -9.66% (inactive). For the compound `COc1cc(C(=O)N[C@@H](C)C(=O)NCc2ccco2)cc(OC)c1OC`, the inhibition was 0.36% (inactive). `CCOc1cc(/C=C(\C#N)c2nc(-c3cccs3)c(NC(C)=O)s2)ccc1O`: the inhibition was -1.5% (inactive).

Turning to `CC(=O)NCc1ccc(S(=O)(=O)NC2CCN(Cc3ccccc3)CC2)cc1`, the inhibition is -10.7% (inactive). Under `COc1ccc(CS(=O)/C(Cl)=C(/Cl)C(=O)Nc2ccc(OC)nc2)cc1` (centres undefined) stands 107% (active). On to `C#CCNc1nc(C(C)C)nc2c1nnn2Cc1ccccc1F`, for which the inhibition is 89.8% (active). In the case of `Cc1ccc(NC(=S)NCc2ccccc2Cl)c(C)c1`, the inhibition was 21.4% (inactive).

`Cc1nn2c(NCCN(C)C)c3c(nc2c1-c1ccccc1)CCC3`: the inhibition was -22% (inactive). As to `O=C1[C@@H]2C(Cc3ccc(O)cc3)NC3(C(=O)Nc4ccc(F)cc43)[C@@H]2C(=O)N1c1ccc(F)cc1` (some centres undefined), the inhibition is 27.9% (inactive). For `CCOc1ccc2sc(NS(=O)(=O)c3ccc(N)cc3)nc2c1`, the inhibition is 5.24% (inactive). `CS(=O)(=O)n1nc(-c2ccco2)nc1N`: the inhibition was 42.4% (inactive).

On to `O=C1CC(Cc2ccc(Cl)cc2)C(=O)N1c1cc(Cl)ccn1` (centres undefined), for which the inhibition was 7.86% (inactive). Consider `COc1cccc(NC(=O)CN2CCN(c3nc(-c4cccc(OC)c4)cs3)CC2)c1`, for which the inhibition is 19.3% (inactive). Turning to `O=[N+]([O-])c1ccc(NCCCN2CCOCC2)c(Cl)c1`, the inhibition is 13% (inactive). Consider `NS(=O)(=O)c1ccc(NC(=O)COC(=O)c2cc3ccccc3oc2=O)cc1`, for which the inhibition is 5.84% (inactive). On to `CCOC(=O)c1ccc(NC(=O)c2nc[nH]c2C(=O)N[C@@H](CCCCNC(=O)OC(C)(C)C)C(=O)OC(C)(C)C)cc1`, for which the inhibition is 44.5% (inactive). The figure for `O=[N+]([O-])c1cccc2ncccc12` is 15.2% (inactive); for `O=C(CSc1nc2ccc([N+](=O)[O-])cc2[nH]1)c1ccc(Cl)cc1` it is 78.4% (active); for `S=c1[nH]nc(-c2ccncc2)n1/N=C/c1ccccc1Cl` it is 9.19% (inactive). As to `Cn1nccc1NC(=O)CC(CC(=O)O)c1ccccc1` (centres undefined), the inhibition is 25.4% (inactive).

As to `CCOC(=O)N1CCN(c2c(NCCN3CCN(c4ccccc4F)CC3)c(=O)c2=O)CC1`, the inhibition was 18.8% (inactive).

For the compound `Cn1c(C(=O)O)ccc1S(=O)(=O)N(Cc1ccccc1)Cc1ccccc1`, the inhibition is 2.64% (inactive).

For `CC1(C)CC2CC(C)(CN2c2ncnc3ccc(Br)cc23)C1` (centres undefined), the inhibition is 70.5% (active).

On to `CCOC(=O)c1oc2c(CN3CCN(C)CC3)c(O)ccc2c(=O)c1-c1ccc(Br)cc1`, for which the inhibition is -10.9% (inactive). Under `N#CCc1ccc(OC(=O)c2cccnc2)cc1` stands 12.3% (inactive); under `Cc1cc2c(cc1C)N(Cc1ccccc1)C1=NCCCN12`, 17.9% (inactive); under `CCNS(=O)(=O)c1ccc(NC(=O)Nc2cccc(OC)c2)cc1`, -10.9% (inactive).

Turning to `Cc1ccc(NC(=O)CSc2nnc(COc3ccccc3C)o2)cc1`, the inhibition was 39.4% (inactive). Consider `NCCCCCC(=O)N/N=C/c1ccc2nccnc2c1`, for which the inhibition was 16.6% (inactive).

Regarding `CCOc1ccccc1C1CC(c2cccc(NS(C)(=O)=O)c2)=NN1C(=O)c1ccccc1` (centres undefined), the inhibition is -2.91% (inactive). `Cc1ccc(C(=O)NNC(=O)c2cccs2)cc1`: the inhibition is -31.6% (inactive). Regarding `COc1ccc(/C=N/NC(=O)c2ccccc2)cc1OS(=O)(=O)c1ccccc1`, the inhibition was 7.47% (inactive). As to `Cc1cccc(N=C2NC(=O)/C(=C/c3cn(C)c4ccccc34)S2)c1`, the inhibition is 14% (inactive).

Consider `O=C(NNS(=O)(=O)Cc1ccccc1)c1ccc([N+](=O)[O-])cc1`, for which the inhibition is 0.23% (inactive). For the compound `FC(F)(F)c1ccnc(Oc2ccc(C3=NCCS3)cc2)c1`, the inhibition was 1.85% (inactive). Take `O=C(Nc1nccs1)C1CCN(S(=O)(=O)c2ccc(Cl)c(C(F)(F)F)c2)CC1`: the inhibition was 70.1% (active). For the compound `CCCCCCCCCCCCN1C(=O)CSC1c1cccnc1` (centres undefined), the inhibition is 28.5% (inactive). Consider `CCCCCCNS(=O)(=O)c1ccccc1Br`, for which the inhibition is 16.4% (inactive). For the compound `Cc1cc(C(F)(F)F)nn1-c1nc(-c2ccco2)cc(C(F)(F)F)n1`, the inhibition was 30.6% (inactive).

For the compound `CC1=NN(C(=O)c2ccccc2Br)C(O)(c2cccnc2)C1` (centres undefined), the inhibition was -24.4% (inactive). For `C=CCn1cc(-c2cccc(C(F)(F)F)c2)cc(C#N)c1=O`, the inhibition was 5.76% (inactive). In the case of `COc1ccc2oc(=O)c(C(=O)N3CCN(c4ccccc4F)CC3)cc2c1`, the inhibition was 25.2% (inactive). The figure for `CCc1nnc(NC(=O)c2sc3nc(C)cc(COC)c3c2N)s1` is -32% (inactive). The figure for `O=C(Nc1ccccc1F)c1ccccc1-c1ccccc1` is 1.92% (inactive); for `CCCCCOC(=O)NCCOC(=O)Nc1ccc(C(=O)OCC)cc1` it is 83.8% (active). Regarding `S=c1[nH]nc(-c2cc(-c3ccccc3)n[nH]2)n1/N=C/c1c2ccccc2cc2ccccc12`, the inhibition is 74% (active). In the case of `Cn1c2ccccc2c2cc(/C=C(\NC(=O)c3ccccc3)C(=O)NCC(=O)O)ccc21`, the inhibition was -15.8% (inactive). In the case of `Fc1ccccc1/C=C1\CCCC2=C1Nc1ncnn1C2c1ccccc1F` (centres undefined), the inhibition was 108% (active). On to `COC(=O)c1cc(S(=O)(=O)N2CCC(C(N)=O)CC2)oc1C`, for which the inhibition was 4.8% (inactive). Regarding `CC(=O)NC(CC(=O)Nc1nccs1)c1ccccc1` (centres undefined), the inhibition was -2.49% (inactive).

Turning to `C=CCSc1nnc(NC(=O)c2ccc(NC(C)=O)cc2)s1`, the inhibition is 6.97% (inactive).

`CCOC(=O)c1nnn2c1nc(N1CCN(c3ccccc3)CC1)c1ccccc12`: the inhibition was 4.43% (inactive). For `CC(=O)Nc1nonc1-c1nc2ccccc2n1Cc1ccccn1`, the inhibition was 33.7% (inactive). Take `Cc1cc(C)cc(OCC(=O)O/N=C(\N)Cc2ccc([N+](=O)[O-])cc2)c1`: the inhibition was 13.5% (inactive).

Take `COc1ccc(NC(=S)NCCNC(C)=O)cc1`: the inhibition was -5.59% (inactive).

For `CCCc1c(C(=O)Nc2ccc(F)cc2)cnn1-c1ccccc1`, the inhibition is 14.9% (inactive).

As to `CCc1ccc(-c2nn(-c3ccccc3)cc2CSC(=N)N)cc1`, the inhibition was 103% (active).

As to `COc1ccccc1Nc1nc(N)nc(CSC(=S)N2CCOCC2)n1`, the inhibition was 9% (inactive). `O=C(NNC(=O)c1cnccc1C(F)(F)F)c1ccc(Cl)cc1`: the inhibition is -0.67% (inactive). `COc1ccc2c(c1)C(C)=CC(C)(C)N2C(=O)Nc1ccccc1`: the inhibition is 7.45% (inactive). Under `CC(C)(CCl)C(=O)Nc1ccc(Sc2ccc(F)cc2)cc1` stands 68% (inactive).

For the compound `CCOC(=O)c1c(-c2cccc(N)c2)cn2ccccc12`, the inhibition is 20% (inactive).

In the case of `Cc1ccc(NNC(=O)c2c(F)cccc2Cl)cc1Cl`, the inhibition is 4.19% (inactive). Under `Clc1ccc(C[n+]2cc(-c3ccc(Cl)cc3)n3c2CCC3)cc1` stands -2.43% (inactive); under `COc1cc(NC(=O)Nc2ccc(C)cc2)cc([N+](=O)[O-])c1`, 71.2% (active); under `CN(C)CCCn1c(SCCN2C(=O)c3ccccc3C2=O)nc2ccccc2c1=O`, 4.6% (inactive).

In the case of `CC1=NN(C(=O)Cc2ccc(C)cc2)C(O)(c2cccnc2)C1` (centres undefined), the inhibition was 73.8% (active). Under `COc1ccccc1Cn1c(CO)nc2ccccc21` stands 6.99% (inactive); under `CS/C(=C\C(=O)c1ccco1)Nc1ccccc1Cl`, 1.24% (inactive). Take `CC1CC(C)(C)n2c(O)c(N=NC(N)=S)c3cccc1c32` (centres undefined): the inhibition was 21.3% (inactive). The figure for `O=C(Nc1ccccc1)C1CC(=O)n2c(nc3ccccc32)N1` (centres undefined) is 3.28% (inactive); for `CC(C)CN(CC(C)C)CC(O)CN(c1ccccc1)S(=O)(=O)c1ccccc1[N+](=O)[O-]` (centres undefined) it is 6.94% (inactive). Regarding `CCCCCC(O)c1cccc(OCc2ccc3ccccc3n2)c1` (centres undefined), the inhibition was 88.4% (active) and -8.07% (inactive).

In the case of `CCOC(=O)N1CCN(Cc2nc(N)nc(Nc3ccc(C)cc3)n2)CC1`, the inhibition was 30.1% (inactive). As to `O=C(CSc1nnc(Nc2ccccc2)s1)Nc1cccnc1Cl`, the inhibition was -4.1% (inactive). As to `Oc1c(Cl)cc(Cl)c(Cl)c1Cc1c(O)c(Cl)cc(Cl)c1Cl`, the inhibition was 93.3% (active).

Take `COc1cc(/C=N/NC(=O)Nc2ccccc2)ccc1OCCOc1ccccc1C`: the inhibition was 104% (active). As to `Cc1cc(NC(=O)/C=C/C(=O)N(CC(=O)NC2CCCC2)c2ccc(F)cc2)no1`, the inhibition was -11.4% (inactive). Under `CC(=O)Nc1ccc(NC(=O)c2sc3nc4c(c(-c5ccc(C)cc5)c3c2N)CCC4)cc1` stands 78.3% (active). In the case of `CN(c1ccc2nc3ccccc3c(=O)n2n1)C1CCCCC1`, the inhibition was 84.1% (active).

Take `O=C(O)c1ccc(NC(=O)c2cccs2)cc1`: the inhibition was 28.8% (inactive). In the case of `CC(CO)(CO)NC(=O)c1ccc(=O)[nH]n1`, the inhibition is 0.5% (inactive). The figure for `c1ccc(-c2nc(NCc3ccco3)c3ccccc3n2)cc1` is 8.64% (inactive).

As a reminder, the inhibition is the change of the read-out against control, counted positive when it falls.
